HT1080-NT tox: qHTS for induction of synthetic lethality in tumor cells producing 2HG: qHTS for the HT-1080-NT fibrosarcoma cell line; HT-1080-NT fibrosarcoma viability, CellTiter-Glo ATP luminescence, 48 h; Potency, µM (top dose mostly 46.1 µM), most hits filed as cytotoxic; 1.6% of 360,000 active; AID 686970, 2013;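 further: NT is the 2HG producing partner of a matched IDH1 knockdown line; nearly all actives have a fitted effect of over 55% in size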
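Compounds were tested in concentration-response format on HT-1080-NT cells for 48 hours at 37 degrees C. Cell viability came from CellTiter-Glo luminescence; curves were classified by r2, response magnitude and activity.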
HT1080 IDH1KD tx: qHTS for induction of synthetic lethality in tumor cells producing 2HG: qHTS for the HT-1080-IDH1KD cell line. HT-1080 IDH1 knockdown viability, ATP luminescence, 48 h. Potency, µM (titrated, usually from 46.1 µM), hits mostly cytotoxic. 2% of 360,000 active. AID 686971, 2013
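Luminescent ATP read-out (CellTiter-Glo, 10 min at room temperature) after 48 h compound exposure at 37 °C gave viability of IDH1-knockdown HT-1080 cells. Activity was normalised to DMSO and cell-free wells, then fitted as concentration-response curves.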
IL1B secr inh: qHTS for Inhibitors of Inflammasome Signaling: IL-1-beta AlphaLISA Primary Screen | THP-1 LPS/ATP IL-1B secretion, AlphaLISA, 16 h; stronger effect = lower value | activity change, % at 57.5 µM | 4.7% of 360,000 active | AID 743279, 2014; in the data active means activity change below about -50%; inconclusive means mostly about -30% to -49%
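THP-1 cells pretreated 1 hr with compounds (up to 57.5 uM final), then stimulated with LPS (250 ng/mL final) plus ATP (1.25 mM final); secreted IL-1B measured by AlphaLISA after 16 hr, decreased signal indicating inhibition.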
DT40 TDP1 CPT: qHTS for Inhibitors of human tyrosyl-DNA phosphodiesterase 1 (TDP1): qHTS in cells in presence of CPT; chicken DT40 Tdp1-/-;hTDP1 cells + 20 nM CPT, ATP luminescence, 48 h; Potency, µM (highest dose often 46.2 µM), hits mostly inhibitors; 12% of 420,000 active; AID 686979, 2013; further: nearly all actives have a fitted effect of over 55% in size
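Chicken DT40 Tdp1-/- cells stably complemented with human TDP1 were seeded at 400 cells/well in medium containing 20 nM camptothecin, exposed to pin-transferred compounds, and grown at 37 °C for at least 48 hr. Viability was read as ATP luminescence.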
DT40 TDP1 no CPT: qHTS for Inhibitors of human tyrosyl-DNA phosphodiesterase 1 (TDP1): qHTS in cells in absence of CPT. DT40 Tdp1-/- hTDP1 cells, no CPT, ATP luminescence, 48 h. Potency, µM (highest dose often 46.2 µM), usual class: inhibitors. 15% of 420,000 active; further: nearly all actives have a fitted effect of over 55% in size
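No-CPT arm: Tdp1-/-;hTDP1 DT40 cells (400/well) plus compounds, incubated ≥48 hr at 37 °C. Readout CellTiter-Glo luminescence.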
uPA surface inh: qHTS for Inhibitors of Cell Surface uPA Generation. cell surface uPA generation assay, qHTS. Potency, µM (doses to about 38.3 µM), hits mostly inhibitors. 0.31% of 330,000 active. AID 540303, 2011; active means well fitted inhibition curve with a large enough effect; inconclusive means small, poorly fitted or top-dose-only effect; inactive means no such curve, though single readings can be large or run the other way; tested in mouse RAW 264.7 cells; further: nearly all actives have a fitted effect of over 55% in size
Hits are given with their value; [ ] = dose if it differs, or a comment. An excerpt weighted towards active compounds, which were near 19% of everything screened. Unless noted, the call rests on the fitted dose curve; in most records, active means well fitted curve in the direction sought with a large enough effect; inconclusive means small, poorly fitted or top-dose-only effect, or another doubt; inactive means no such curve, though single readings can be large; an effect the other way counts as inactive or inconclusive.

Cc1cccc(NC(=O)CN(C)S(=O)(=O)c2ccc3c(c2)CCC(=O)N3)c1C was read as DT40 TDP1 CPT inactive and DT40 TDP1 no CPT inactive.
Screening CC(C)(Cc1ccc(O)cc1)NC(=O)CC(=O)N/N=C/c1ccc([N+](=O)[O-])cc1 returned HT1080-NT tox inactive, HT1080 IDH1KD tx inactive, IL1B secr inh inactive, DT40 TDP1 CPT inactive, DT40 TDP1 no CPT inactive and uPA surface inh inactive.
O=C(NCC(c1ccco1)N1CCc2ccccc2C1)c1ccc(Cl)cc1 (stereo not drawn) was read as HT1080-NT tox inactive, HT1080 IDH1KD tx inactive, IL1B secr inh inactive, DT40 TDP1 CPT inconclusive, DT40 TDP1 no CPT inconclusive and uPA surface inh inactive.
`C=CCOc1ccc(CN(C)CC(=O)Nc2ccc3c(c2)CCC3)cc1` gave HT1080-NT tox inactive, HT1080 IDH1KD tx inactive, IL1B secr inh inactive, DT40 TDP1 CPT 23µM, DT40 TDP1 no CPT inconclusive and uPA surface inh inactive.
CCCC(O)(c1ccc(CC)cc1)C(CN1CCOCC1)c1ccccc1 (stereo not drawn) was read as HT1080-NT tox 33µM, HT1080 IDH1KD tx 21µM, IL1B secr inh inconclusive, DT40 TDP1 CPT 16µM, DT40 TDP1 no CPT 18µM and uPA surface inh inactive.
For C[C@]12c3[nH]c4ccc(Cl)cc4c3CCN1C(=O)[C@@H](CC(=O)NCc1cccc(C(F)(F)F)c1)C[C@@H]2C(=O)N1CCCCC1 the results were HT1080-NT tox inactive, HT1080 IDH1KD tx inactive, IL1B secr inh inconclusive, DT40 TDP1 CPT inconclusive, DT40 TDP1 no CPT 20.6µM and uPA surface inh inconclusive.
`Cc1ccc(N=Cc2ccc(O)cc2O)cc1F` gave HT1080-NT tox inactive, HT1080 IDH1KD tx inactive, IL1B secr inh inactive, DT40 TDP1 CPT inconclusive, DT40 TDP1 no CPT 21µM and uPA surface inh inactive.
Screening COc1ccc(-c2noc(C3CCCN(C(=O)c4ccc(C)cc4)C3)n2)cc1 (stereo not drawn) returned HT1080-NT tox inconclusive, HT1080 IDH1KD tx 16µM, IL1B secr inh -70, DT40 TDP1 CPT 23µM, DT40 TDP1 no CPT 23µM and uPA surface inh inactive.
OCCC1CN(C/C=C/c2ccco2)CCN1Cc1ccccc1 (stereo not drawn) was read as HT1080-NT tox inactive, HT1080 IDH1KD tx inactive, IL1B secr inh inactive, DT40 TDP1 CPT inactive, DT40 TDP1 no CPT inactive and uPA surface inh inactive.
Screening Cc1ccc2nc(-c3ccc(F)cc3)c(NC(C)(C)CC(C)(C)C)n2c1 returned DT40 TDP1 CPT 16µM and DT40 TDP1 no CPT 8.2µM.
CC(NC(c1ccccc1)c1ccccc1)C(=O)N1CCCc2ccccc21 (stereo not drawn) was read as HT1080-NT tox inactive, HT1080 IDH1KD tx inactive, IL1B secr inh inactive, DT40 TDP1 CPT 12µM, DT40 TDP1 no CPT 10µM and uPA surface inh inactive.
c1cncc(-c2ccc3ncnc(NC4CCNCC4)c3c2)c1 was read as DT40 TDP1 CPT inactive and DT40 TDP1 no CPT inactive.
Screening CCn1c(=O)c(C(=O)NC(C)c2ccccc2)c(O)c2ccccc21 (stereo not drawn) returned HT1080-NT tox inactive, HT1080 IDH1KD tx inactive, IL1B secr inh inactive, DT40 TDP1 CPT inconclusive, DT40 TDP1 no CPT inconclusive and uPA surface inh inactive.
For COc1ccc(CCNC(=O)CCn2c(=O)c3ccccc3n(Cc3ccccc3C)c2=O)cc1OC the results were DT40 TDP1 CPT 14.6µM and DT40 TDP1 no CPT 18.4µM.
Screening CCN1CC=C2C(C1)C(c1ccc(Cl)s1)C(C#N)=C(N)C2(C#N)C#N (stereo not drawn) returned HT1080-NT tox inactive, HT1080 IDH1KD tx inactive, IL1B secr inh inactive, DT40 TDP1 CPT 16µM, DT40 TDP1 no CPT inconclusive and uPA surface inh inactive.
Screening CCCn1c2ccccc2c2cnn(CC(=O)NCCOC)c(=O)c21 returned HT1080-NT tox inactive, HT1080 IDH1KD tx inactive, IL1B secr inh inactive, DT40 TDP1 CPT inactive, DT40 TDP1 no CPT inactive and uPA surface inh inactive.
